Hits are enriched below; roughly 4.8% of the tested compounds scored in any of these assays.
SMARCA2 activ = SMARCA2 (BRM) function activators, primary screen, cell-based, luminescence, high throughput | hit rate 1% among 370,000 | AID 652017, 2013 | activation, % at 9.1 µM | MG213 cells, MMTV-luciferase reporter, dexamethasone, overnight; in the data active = activation above about 7.8%;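 also: 0% = vehicle wells and 100% = reference activator wells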
hgDAF-12 ag = H. glycines DAF-12 receptor agonists, primary screen, cell-based, luminescence, HEK293, GAL4 fusion, UAS-luciferase; activation, % at 6.8 µM; Nuclear hormone receptor DAF-12 (Heterodera glycines), GAL4 fusion; HEK293 GAL4-hgDAF12 UAS-luciferase reporter, agonist luminescence; normalized to butyrate control; hit rate 1.8% among 370,000;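 active = activation above a cutoff set at the mean of all screened compounds plus 3 SD, cut at about 10% in these data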;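 also: 0% = DMSO wells and 100% = sodium butyrate wells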
ssDAF12 agonist = S. stercoralis DAF-12 nuclear receptor activators, primary screen, cell-based, luminescence, HEK293, GRIP1 co-expression, lit1-tk-luc. hit rate 1% among 370,000. activation, % at 6.8 µM. HEK293 ssDAF-12/GRIP1 lit1-tk-luc reporter; % of 3 µM dafachronic acid response. Nuclear hormone receptor DAF-12 (Strongyloides stercoralis);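 active = activation above the mean over all tested compounds plus 3 SD, cut at about 0.9% in these data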;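 also: 0% = DMSO-only wells and 100% = 3 µM delta7-dafachronic acid wells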
DAX1 inh-1 = DAX1 (NR0B1) inhibitors, primary screen, cell-based, HEK293, Gal4-DAX1, luciferase luminescence; HEK293 Gal4-DAX1 luciferase reporter; Nuclear receptor subfamily 0 group B member 1 (Homo sapiens), P51843; AID 504766, 2011; hit rate 0.99% among 340,000; inhibition, % at 6.75 µM;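 active = inhibition above the mean over all tested compounds plus 3 SD, cut at about 4.2% in these data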;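 also: 0% = DAX1-transfected cells with DMSO and 100% = empty-vector control cells with DMSO; inhibition shows as a rise in luminescence from relieved DAX1 repression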
DAX1 inh-2 = DAX1 (NR0B1) inhibitors on StAR promoter, primary screen, cell-based, luminescence, SF-1 (NR5A1), full-length DAX-1; inhibition, % at 6.8 µM; HEK293T StAR-luciferase reporter, SF-1/DAX-1 repression relief; hit rate 1.1% among 370,000; AID 652010, 2013;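 active = inhibition above the mean over all tested compounds plus 3 SD, cut at about 3.6% in these data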;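 also: 0% = DAX-1 cells with DMSO and 100% = cells lacking DAX-1 with DMSO; higher inhibition means more luminescence from relief of DAX-1 repression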
hcDAF-12 act = H. contortus DAF-12 nuclear receptor activators, primary screen, cell-based, luminescence, HEK293, lit1-tk-luc reporter. HEK293 hcDAF-12 lit1-tk-luc reporter; 0% DMSO, 100% Δ7-dafachronic acid. activation, % at 6.8 µM. hit rate 1.4% among 370,000. AID 652067, 2013;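 active = activation above the mean of all tested compounds plus 3 SD, cut at about 5.5% in these data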;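 also: 100% = response to 3 µM Δ7-dafachronic acid high control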
LXRb hcDAF ctr = LXR agonists, Gal4 luciferase reporter, confirmation, counter-screen for hcDAF-12 agonist project, cell-based, luminescence, HEK293, H. contortus campaign; shares compounds with hcDAF-12 act; HEK293 Gal4-LXR tk-luc reporter, 24 h; normalized: DMSO 0%, positive control 100%; activation, % at 6.8 µM; 3,400 tested, under 10 active; AID 743027, 2013;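 active = mean percent activation of the reporter above a cutoff set as the average over tested compounds plus their standard deviation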
Target sequence (P55055 whole entry, looked up, the tested form may be a part): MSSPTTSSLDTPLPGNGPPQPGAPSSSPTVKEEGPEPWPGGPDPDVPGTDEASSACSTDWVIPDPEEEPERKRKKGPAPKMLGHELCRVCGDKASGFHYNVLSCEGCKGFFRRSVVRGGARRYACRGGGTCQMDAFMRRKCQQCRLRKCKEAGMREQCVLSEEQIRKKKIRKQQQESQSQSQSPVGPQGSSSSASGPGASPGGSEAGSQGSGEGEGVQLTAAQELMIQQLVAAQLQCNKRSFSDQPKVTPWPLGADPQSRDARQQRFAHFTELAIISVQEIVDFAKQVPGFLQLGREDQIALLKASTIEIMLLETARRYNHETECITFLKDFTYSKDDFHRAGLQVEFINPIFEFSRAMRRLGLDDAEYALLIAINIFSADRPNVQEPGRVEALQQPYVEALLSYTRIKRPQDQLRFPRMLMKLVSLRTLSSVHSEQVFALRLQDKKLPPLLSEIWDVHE
hcDAF12 conf = H. contortus DAF-12 receptor agonists, confirmation, cell-based, luminescence, HEK293, lit1-tk-luc, triplicate; shares compounds with hcDAF-12 act; HEK293 hcDAF-12 lit1-tk-luc reporter; % of Δ7-dafachronic acid response; activation, % at 6.8 µM; hit rate 61% among 3,400; AID 743032, 2013;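 active = mean activation across triplicate tests above the threshold derived from the earlier primary screen, cut at about 5.5% in these data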;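 also: 0% = DMSO only wells and 100% = 3 µM Δ7-dafachronic acid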
hgDAF12 conf = H. glycines DAF-12 receptor agonists, confirmation, cell-based, luminescence, HEK293, GAL4-LBD fusion; shares compounds with hgDAF-12 ag; activation, % at 6.8 µM; hit rate 80% among 3,300; HEK293 GAL4-hgDAF12 luciferase reporter, agonist mode; percent of butyrate response;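 active = mean activation over triplicate wells above the hit cutoff derived from the earlier primary screen, cut at about 11% in these data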;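 also: 0% = DMSO low control and 100% = 2 mM sodium butyrate high control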
LXRb DAF12 ctr = LXR agonists, Gal4 luciferase reporter, confirmation, counter-screen for hgDAF-12 agonist project, cell-based, luminescence, HEK293, H. glycines campaign | 3,300 tested, under 10 active | 24 h | shares compounds with hgDAF-12 ag | activation, % at 6.8 µM | AID 743051, 2013;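 active = mean activation of the triplicate above a set limit carried over from the primary screen, none filed active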
* hit, by the source's call; . = no result given.

SMILES | SMARCA2 activ | hgDAF-12 ag | ssDAF12 agonist | DAX1 inh-1 | DAX1 inh-2 | hcDAF-12 act | hgDAF12 conf | LXRb DAF12 ctr | others
Nc1c2c(nc3sc4c(c13)CCCC4)CCCCC2 | 4.4 | 14.3* | -0.4 | 3.0 | 2.4 | 3.2 | 17.6* | 0.9
CCOc1cc2c(cc1OCC)-n1cccc1C(c1ccc(OC(F)F)cc1)NC2 (configuration not stated) | -1.4 | -1.4 | -1.4 | 0.2 | -0.6 | -2.3 | . | .
CN(C)C(Cc1ccccc1)C(=O)c1ccccc1 (configuration not stated) | -1.7 | -0.4 | 0.1 | -0.3 | 0.1 | -0.8 | . | .
COc1ccc(C(C)=O)cc1CC(C(=O)c1ccc(Br)cc1)N(C)C (configuration not stated) | -0.2 | 13.7* | -1.1 | -0.1 | -0.2 | 0.2 | -0.5 | 0.0
Cc1cccc(N=Nc2ccc(N(C)C)cc2)c1 | 1.3 | 12.8* | 1.0* | 1.3 | 2.5 | 8.7* | . | . | LXRb hcDAF ctr=1.8;hcDAF12 conf=5.4

Source: PubChem (The Scripps Research Institute Molecular Screening Center)
